These results are taken from PMC6919601, “Identification of Plasmodium dipeptidyl aminopeptidase allosteric inhibitors by high throughput screening” (PLoS ONE, 2019).

Out of some 110,000 compounds screened, about 230 (0.21%) showed an effect of 50% or more. The sample holds strong results, similar compounds and a random draw of the others, so the mix is not that of the screen.
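Also: 30 min substrate incubation versus DMSO and 10 µM JCP410 controls.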

In this assay the target is DPAP1 (Plasmodium falciparum, UniProt Q8IIJ9). Kind of assay: primary screen, percent inhibition; read by cleavage of a fluorogenic dipeptide substrate; higher = more effect of the substance. More on the design: species or system P. falciparum D10 trophozoite lysates; single well.
Sequence of DPAP1 (Q8IIJ9 whole entry, looked up): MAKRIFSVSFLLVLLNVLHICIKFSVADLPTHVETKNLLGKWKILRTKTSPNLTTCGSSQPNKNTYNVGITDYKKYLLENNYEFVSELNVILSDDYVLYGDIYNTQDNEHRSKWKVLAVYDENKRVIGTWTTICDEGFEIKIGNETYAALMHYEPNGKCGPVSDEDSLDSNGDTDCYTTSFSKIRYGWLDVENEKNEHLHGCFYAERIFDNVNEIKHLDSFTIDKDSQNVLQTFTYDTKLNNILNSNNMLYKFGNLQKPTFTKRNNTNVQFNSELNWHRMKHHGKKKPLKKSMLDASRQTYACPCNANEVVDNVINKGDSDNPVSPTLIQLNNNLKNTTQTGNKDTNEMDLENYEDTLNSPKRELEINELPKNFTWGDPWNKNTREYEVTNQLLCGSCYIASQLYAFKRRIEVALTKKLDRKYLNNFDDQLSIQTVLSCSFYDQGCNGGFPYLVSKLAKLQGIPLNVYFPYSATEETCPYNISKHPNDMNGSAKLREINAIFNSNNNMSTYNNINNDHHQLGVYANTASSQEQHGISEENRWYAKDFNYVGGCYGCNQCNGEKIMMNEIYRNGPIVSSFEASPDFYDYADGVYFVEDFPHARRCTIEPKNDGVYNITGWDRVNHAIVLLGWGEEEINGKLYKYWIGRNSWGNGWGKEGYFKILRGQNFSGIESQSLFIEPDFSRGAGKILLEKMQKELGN
For `Cc1ccc(NC(=O)C(Cc2ccc([N+](=O)[O-])cc2)N2C(=O)c3ccccc3C2=O)cc1[N+](=O)[O-]` (centres unmarked), the “% Inhibition @ 10 uM” value worked out at -2.47%.
As for `Cc1csc(NC(=O)C(CCS(C)(=O)=O)N2Cc3ccccc3C2=O)n1` (centres unmarked), the figure is 0.0322%.
To `O=C(O)c1cc(C(=O)O)cc(N2C(=O)c3ccc([N+](=O)[O-])cc3C2=O)c1` belongs 1.64%; to `Cc1c(C(=O)Nc2nc3c(s2)CCCC3)oc2ccccc12`, -2.85%; to `CC(=O)c1sc2nc(-c3cccs3)cc(-c3cccs3)c2c1N`, 7.74%.
Regarding `COc1ccc(S(=O)(=O)Nc2cccc(C(C)=O)c2)cc1`, the “% Inhibition @ 10 uM” value was -1.92%.
On to `CCn1c2ccccc2n2cc(-c3ccc4c(c3)OCO4)nc12`, for which the “% Inhibition @ 10 uM” value was found to be 0.486%.
As for `CC1(C)CC(=O)C2=C(C1)N(c1nc[nH]n1)C(N)=C(C#N)C2c1cccc(Cl)c1` (centres unmarked), the figure is 5.48%; as for `CCSc1nc(-c2ccc(OC)cc2)cc(C(F)(F)F)c1C#N`, -1.4%; as for `O=C(O)CSC12CC3CC(CC(C3)C1)C2`, -0.415%.
For `O=C(NCc1ccccc1Br)C1CCCN(c2nnc(N3CCCC3=O)s2)C1` (centres unmarked), the “% Inhibition @ 10 uM” value turned out to be -4.68%.
As for `CCOc1ccc(C2CC(=O)N3CN(C)CSC3=C2C#N)cc1OC` (centres unmarked), the figure is 47.5%; as for `Cc1ccc(CNC(=O)c2nn(C)c3c2CSc2ccccc2-3)cc1`, 51.6%; as for `COc1ccccc1Oc1ccc(S(=O)(=O)Nc2cccc(C(C)=O)c2)cc1`, 67.2%.
As for `CC(=O)c1cccc(NS(=O)(=O)c2ccc(Oc3ccccc3Cl)cc2)c1`, the “% Inhibition @ 10 uM” value is reported as -3.87%.
On to `C=CCSc1nnc(NC(=O)Cc2coc3ccc(C)cc23)s1`, for which the “% Inhibition @ 10 uM” value is 1%.
Regarding `CCOC(=O)N1CCN(C(=O)Cc2cn(C)c3ccccc23)CC1`, the “% Inhibition @ 10 uM” value is 85.9%.
As for `Cc1cc(C)c(S(=O)(=O)N2CCN(c3ccc(F)cc3)CC2)c(C)c1`, the figure is -6.86%; as for `N#CC1=C(N)SC(N)=C(C#N)C1c1cccs1`, 40.6%.
Turning to `Cc1ccc(-c2csc(C3C(N)=NC(S)=C(C#N)C34CCCCC4)n2)cc1` (centres unmarked), the “% Inhibition @ 10 uM” value came out at 89.8%.
As for `CCn1c(S)nc2c(=O)oc3ccccc3c21`, the figure is 14%; as for `Cc1ccc2nc3c(cc(C(=O)NCC4CCCO4)c(=N)n3C3CCCCC3)c(=O)n2c1` (centres unmarked), 3.6%; as for `C=CCN1C(=O)C(CC(=O)NCC)S/C1=N\c1cccc2ccccc12` (centres unmarked), 0.512%.
To `CCOc1cc(C2c3c(oc4ccccc4c3=O)C(=O)N2c2nc(C)c(C(C)=O)s2)ccc1O` (centres unmarked) belongs -0.828%; to `NC(=O)C1CCN(C(=O)COCc2cc(-c3ccc4c(c3)OCO4)on2)CC1`, -4.1%.
To `COc1cccc(C2CC(=O)N3CN(C4CCCCC4)CSC3=C2C#N)c1OC` (centres unmarked) belongs 21.8%.
Take `Cc1cc(C)c2c(-n3cccc3)nn(CC(=O)N3CCCCCC3)c2n1`: the “% Inhibition @ 10 uM” value amounted to -3.52%.
To `CCCC1CCc2c(sc(NC(=O)C3CCCO3)c2C(N)=O)C1` (centres unmarked) belongs 1.57%; to `Cc1[nH]nc(O)c1C(c1c(O)n[nH]c1C)c1c[nH]c2ccccc12`, -6.24%; to `Cn1nc(C(=O)NCc2ccc3c(c2)OCO3)c2c1-c1ccccc1S(=O)(=O)C2`, -3.8%.
With `COc1cccc2c(O)c(C(=O)O)cnc12`, the “% Inhibition @ 10 uM” value is 0.51%.
As for `COc1cc(-c2nnc3sc(/C=C/c4ccccc4)nn23)cc(OC)c1OC`, the figure is 59.6%.
Take `COc1ccc(C(=O)NCc2nnc(SCC(=O)NC3CCCCC3)o2)cc1`: the “% Inhibition @ 10 uM” value is listed as 76.6%.
As for `OC(c1ccccc1)c1nc2ccccc2[nH]1` (centres unmarked), the “% Inhibition @ 10 uM” value is recorded as 3.87%.
As for `O=C(c1cnn2c(C(F)F)cc(-c3ccccc3)nc12)N1CCN(c2ccccn2)CC1`, the figure is 5.65%; as for `Cc1cc(C)c(C#N)c(Cl)n1`, 1.27%; as for `Cc1ccc(S(=O)(=O)N(CC(=O)NC2CC3CCC2C3)c2ccc(Cl)cc2)cc1` (centres unmarked), -0.695%.
To `CCCCNC(=O)c1cc(-c2ccc(F)cc2)on1` belongs 4.5%; to `CCn1c(=S)[nH]c2sc3c(c2c1=O)CCC3`, 64.7%; to `Cc1nc2c(c(C)nn2-c2ccccc2)c(C)c1CCC(=O)NCCC(C)C`, 2.57%.
With `CN(Cc1cnn(-c2ccccc2)c1)S(=O)(=O)c1ccc(-c2cc(C(F)(F)F)no2)s1`, the “% Inhibition @ 10 uM” value is on record as 1.05%.
As for `CCn1c2ccc(OC)cc2c2nc3ccccc3nc21`, the figure is -3.13%; as for `COc1ccc(C(=O)NCc2nnc(SCC(=O)NCC3CCCO3)o2)cc1` (centres unmarked), 8.26%; as for `Cc1cccc(NC(=O)C2CC3CCC2C3)n1` (centres unmarked), -2.66%.
To `Cn1cccc1/C=C1/CCC(C2CCCC2)C1=O` (centres unmarked) belongs -5.51%.
As for `O=C(NCC1CCCO1)C1CCC(CNS(=O)(=O)c2cccc3nsnc23)CC1` (centres unmarked), the figure is 4.54%.
Consider `C=CC/N=C/C1=C(O)CC(C)(C)CC1=O`, for which the “% Inhibition @ 10 uM” value worked out at -3.06%.
As for `O=C1C(Nc2cccc(Br)c2)=C(N2CCCCC2)C(=O)c2ccccc21`, the “% Inhibition @ 10 uM” value came out at 1.84%.
To `COc1cccc(/C=C2/SC(=O)N(CC(=O)Nc3ccc(C)cc3)C2=O)c1O` belongs 30.1%; to `CC(C)c1ccc(S(=O)(=O)Nc2ccc3oc(=O)sc3c2)cc1`, 1.13%; to `OC(COc1ccccc1Cl)CN1CCN(CC(O)COc2ccccc2Cl)CC1` (centres unmarked), 0.131%.
To `Cc1cccc(C(=O)Nc2ccc(S(=O)(=O)N3CCCCC3)cc2)c1` belongs -1.28%; to `COc1ccc(-c2cc(-c3ccccc3)nc3sc(C(N)=O)c(N)c23)cc1`, 76%.
Consider `COc1ccc2ccccc2c1C1CC(=O)N2CN(C)CSC2=C1C#N` (centres unmarked), for which the “% Inhibition @ 10 uM” value was 36.5%.
As for `CCOC(=O)CSc1nc(N)c(C#N)c(CC)c1C#N`, the figure is 20.6%; as for `CC(=O)C1=C(C)OC(N)=C(C#N)C1c1cc2c(cc1[N+](=O)[O-])OCO2` (centres unmarked), -1.29%.
As to `CCN1CCc2c(sc3nc(S)nc(N)c23)C1`, the “% Inhibition @ 10 uM” value is 42.8%.
To `COc1ccc2nc3sc(C(=O)NCCCN4CCCC4=O)cc3cc2c1` belongs 84.6%; to `Cc1cccc(CCNC(=O)c2cc3c(s2)-c2ccccc2OC3)c1`, -4.85%.
To `CC1CCc2c(sc(NC(=O)C(C)Oc3cccc(Cl)c3)c2C(N)=O)C1` (centres unmarked) belongs 2.45%; to `CC(C)(C)c1ccc(C(CC(=O)O)NS(=O)(=O)Cc2ccccc2)cc1` (centres unmarked), 2.72%.
To `Cc1ccc(C2CC(=O)N3CN(C(C)c4ccccc4)CSC3=C2C#N)cc1` (centres unmarked) belongs 10.6%; to `CCOc1ccc(C2CC(=O)N3CN(Cc4ccccc4)CSC3=C2C#N)cc1` (centres unmarked), 48.5%; to `O=C1C(S(=O)c2ccc(Cl)cc2)=C(O)c2cccc3cccc1c23` (centres unmarked), 77.5%.
As to `Cn1c(SCC(=O)NCCc2ccccc2)nc2c1c(=O)n(Cc1ccccc1Cl)c(=O)n2C`, the “% Inhibition @ 10 uM” value worked out at 3.81%.
As for `Cc1cc(-c2ccc([N+](=O)[O-])cc2)nc2ccc3ccccc3c12`, the figure is -0.239%; as for `CCC(C(=O)NCc1ccc(OC(C)C)cc1)n1nc(C)c2sc3ccccc3c2c1=O` (centres unmarked), 2.8%; as for `O=C(NCCc1ccc(Cl)cc1)c1noc2c1COc1ccccc1-2`, 82.6%.
As for `CCC(=O)/N=c1/n(C)c2ccccc2n1CCOc1ccccc1`, the figure is 0.512%.
As for `CCOc1ccc(N2C(=O)C3C(C(C)=O)=NN(c4ccccc4Cl)C3C2=O)cc1` (centres unmarked), the figure is -0.0619%; as for `CCOC(=O)c1sc2nc(N3CCOCC3)c3c(c2c1N)CCCC3`, -2.87%.
As to `Cc1nc(NC(=O)c2ccccc2Cl)ccc1Br`, the “% Inhibition @ 10 uM” value is listed as -2.67%.
In the case of `Cc1ccc(-c2cc(NC(=O)COc3ccc(C(C)C)cc3)on2)cc1`, the “% Inhibition @ 10 uM” value is reported as -1.47%.
As for `CCSc1nc(-c2cccs2)cc(C(F)(F)F)c1C#N`, the figure is 82.6%; as for `Cc1ccc(S(=O)(=O)N2CCCC2)cc1S(=O)(=O)N1CCCC1`, 1.52%; as for `Cc1ccc(CNC(=O)c2cc3c(s2)-c2ccccc2S(=O)(=O)C3)cc1`, -0.72%.
`Cc1ccc(/C=C(\C#N)C(N)=S)o1`: the “% Inhibition @ 10 uM” value is reported as 79.5%.
As for `COc1ccc(S(=O)(=O)N2CCSC2c2ccc(C)cc2)cc1` (centres unmarked), the figure is -3.45%.
For the molecule `Cc1ccc(-c2nc3c4ccccc4nc(S)n3n2)cc1`, the “% Inhibition @ 10 uM” value came to -7.62%.
As for `CCCCNC(=O)c1cn(C)c(=O)c2cc(OC)c(OC)cc12`, the “% Inhibition @ 10 uM” value is recorded as -5.67%.
